# Measured values from PubChem BioAssay (Tox21).
# Inconclusive results are not listed. A call without a number means that no potency is given here. Active and inactive are the calls of the source. Unless noted, calls come from the whole dose curve; as a rule, active = well fitted curve in the direction sought with a large enough effect in the repeat runs; inconclusive = weak or mixed curves; inactive = no such curve, though single readings can be large; an effect the other way counts as inactive or inconclusive.
# Legend:
# [1] = qHTS assay for small molecule agonists of the p53 signaling pathway (AID 651631; calls by dose curve; note: nearly all actives have a fitted effect of over 15% in size); conditions: HCT-116 p53RE-bla reporter, beta-lactamase FRET ratio, 16 h; series mostly up to 73.3 µM
# How it was run: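 Read-out is beta-lactamase FRET fluorescence measured 2 h after substrate addition at room temperature, in HCT-116 cells with a p53 response element-driven reporter exposed to compounds for 16 h at 37 °C.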
# [2] = qHTS assay for small molecules that induce genotoxicity in human embryonic kidney cells expressing luciferase-tagged ATAD5 (AID 651632); conditions: HEK293T ATAD5-luciferase induction, 16 h; series mostly up to 83.3 µM; note: nearly all actives have a fitted effect of over 15% in size
# How it was run: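 Reporter cells (HEK293T) express luciferase-tagged ATAD5, a protein that accumulates after DNA damage. Treat 16 hr at 37C/5% CO2, add Amplite, wait 30 min at RT, and read luminescence.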
# [3] = qHTS assay for small molecule agonists of the p53 signaling pathway - cell viability (AID 651633; calls by dose curve; note: nearly all actives have a fitted effect of over 30% in size); conditions: p53RE-bla HCT-116 viability, ATP luminescence, 16 h; series mostly up to 83.3 µM
# How it was run: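 Viability counter-read: CellTiter-Glo luminescence (30 min, room temperature) in the same p53RE-bla plates. These plates had been exposed to compounds for 16 h at 37 C.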
# [4] = qHTS assay for small molecules that induce genotoxicity in human embryonic kidney cells expressing luciferase-tagged ATAD5 - cell viability (AID 651634; calls by dose curve; note: nearly all actives have a fitted effect of over 25% in size); conditions: HEK293T ATAD5-luc cells viability, CellTiter-Fluor, 15.5 h; series mostly up to 83.3 µM
# How it was run: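 Seeding of 2,000 HEK293T ATAD5-luciferase cells per well preceded pin-tool compound transfer. Plates sat 15.5 hr at 37C under 5% CO2, then fluorescence was read after 30 min with CellTiter-Fluor.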
# [5] = qHTS assay for small molecule disruptors of the mitochondrial membrane potential (AID 720635); conditions: HepG2 mitochondrial membrane potential, Mito-MPS dye ratio; series mostly up to 83.2 µM; note: potency is the fitted concentration of half-maximal effect
# How it was run: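 Mitochondrial membrane potential tracked with Mito-MPS dye, red aggregates (ex 540/em 590 nm) against green monomers (ex 490/em 535 nm). Compound treatment 1 hr at 37C, dye 30 min in HepG2.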
# [6] = qHTS assay to test for compound auto fluorescence at 590 nm (red) in HepG2 cells (AID 720674); conditions: HepG2 autofluorescence, red 540/590 nm, 1 h; series mostly up to 91.3 µM
# How it was run: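 Red autofluorescence (Ex/Em 540/590 nm, Rose Bengal sodium equivalents) was measured in HepG2 cells, 2,000 per well in MEM plus 10% FBS, plated overnight at 37 C. Readings were taken 1 hr after adding 23 nL compound or DMSO, at 37 C and 5% CO2.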
# [7] = qHTS assay to test for compound auto fluorescence at 535 nm (green) in HepG2 cells (AID 720675); conditions: green autofluorescence 485/535 nm, 1 h; series mostly up to 91.3 µM
# [8] = qHTS assay to test for compound auto fluorescence at 460 nm (blue) in HEK293 cells (AID 720678); conditions: blue autofluorescence 405/460 nm; series mostly up to 91.3 µM
# How it was run: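 Measured: blue fluorescence (Ex 405/Em 460 nm) of compound-treated HEK293 cells, incubated overnight at 37C with 5% CO2 and scaled to triamterene equivalents.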
# [9] = qHTS assay to test for compound auto fluorescence at 590 nm (red) in HEK293 cells (AID 720679); conditions: red autofluorescence 540/590 nm; series mostly up to 91.3 µM
# How it was run: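 Using HEK293 cells at 2,000 per well, the screen added 23 nL of each compound after cell attachment and incubated overnight (37C, 5% CO2). The plate reader then captured red-label fluorescence, Ex/Em 540/590nm.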
# [10] = qHTS assay for small molecule disruptors of the mitochondrial membrane potential - cell viability (AID 720634; calls by dose curve;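 note: human HepG2 liver cancer cells; nearly all actives have a fitted effect of over 20% in size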); conditions: HepG2 viability, ATP luminescence (CellTiter-Glo), 1 h; series mostly up to 83.2 µM
# How it was run: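 Measuring cytotoxicity alongside mitochondrial potential, the screen quantified ATP by luminescence in HepG2 cells after 1 hr compound incubation and a 30 min room-temperature CellTiter-Glo step.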
SMILES,outcome [1],outcome [2],outcome [3],Potency [4],Potency [5],outcome [6],outcome [7],outcome [8],outcome [9],outcome [10]
C[C@H]1O[C@H](O[C@H]2[C@H](O)[C@@H](O)[C@@H](O[C@H]3[C@H](O)[C@@H](O)[C@H](O)O[C@@H]3CO)O[C@@H]2CO)[C@H](O)[C@@H](O)[C@@H]1N[C@H]1C=C(CO)[C@@H](O)[C@H](O)[C@H]1O,inactive,inactive,inactive,inactive,inactive,inactive,inactive,inactive,inactive,–
CCCCCC1Nc2cc(C(F)(F)F)c(S(N)(=O)=O)cc2S(=O)(=O)N1 (stereo not given),inactive,inactive,inactive,inactive,inactive,inactive,inactive,–,inactive,–
Cc1ccc2c(c1)c1c3n2CCNC3CCC1 (stereo not given),inactive,inactive,inactive,inactive,–,inactive,inactive,inactive,inactive,inactive
CCOC(=O)CCCCCCCCC(=O)OCC,inactive,inactive,inactive,inactive,–,inactive,inactive,inactive,inactive,–
NC(=O)C1(N2CCCCC2)CCN(CCCC(=O)c2ccc(F)cc2)CC1,inactive,inactive,–,inactive,inactive,inactive,inactive,–,inactive,inactive
O=C1OC(=O)c2cc(Oc3ccc4c(c3)C(=O)OC4=O)ccc21,inactive,inactive,–,inactive,inactive,inactive,inactive,inactive,inactive,–
CNCc1ccccc1,inactive,inactive,–,inactive,inactive,inactive,inactive,inactive,inactive,inactive
CCCO,inactive,inactive,–,inactive,inactive,inactive,inactive,–,inactive,inactive
O=C(Nc1cccc(C2=NCCN2)c1)Nc1cccc(C2=NCCN2)c1,inactive,inactive,–,inactive,inactive,inactive,inactive,–,inactive,inactive
COCCOCCOCCOC,inactive,–,inactive,inactive,inactive,inactive,inactive,–,inactive,inactive
CCCCOC(=O)[C@@H](C)Oc1ccc(Oc2ccc(C(F)(F)F)cn2)cc1,inactive,inactive,–,inactive,inactive,inactive,inactive,inactive,inactive,–
Cc1ccccc1C(=O)N1CC/C(=N\OS(=O)(=O)O)c2ccc(Cl)cc21,inactive,inactive,–,inactive,inactive,inactive,inactive,inactive,inactive,inactive
CC(C)C(=O)c1ccccc1,inactive,inactive,–,inactive,–,inactive,inactive,–,inactive,–
O=C1OC(=O)c2ccccc21,inactive,inactive,–,inactive,inactive,inactive,inactive,inactive,inactive,inactive
CCC1COC(=O)O1 (stereo not given),inactive,inactive,–,inactive,inactive,inactive,inactive,inactive,inactive,inactive
c1ccc(CNc2ncnc3nc[nH]c23)cc1,inactive,–,–,inactive,54.5 µM (active),inactive,inactive,inactive,inactive,inactive
CCC(=O)c1ccc(O)cc1,inactive,inactive,inactive,inactive,–,inactive,inactive,–,inactive,–
C[N+](C)(C)CC(O)CCl (stereo not given),inactive,inactive,–,inactive,–,inactive,inactive,inactive,–,–
